A short description of assay [1]: viability loss in pontine glioma line – cell-based, SU-DIPG-XVII, MIPE5.0, CellTiter-Glo, qHTS, dose response (AID 1347060).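 As to AC50: cells exposed to compound for 48 hours before viability readout.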 To be noted: CellTiter-Glo ATP luminescence.
Assay [2] is described as follows: viability loss in pontine glioma line – cell-based, SU-DIPG-XIII, MIPE5.0, CellTiter-Glo, qHTS, dose response (AID 1347064; cut-off not given, nearly all actives have AC50 up to about 23 µM;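 as to AC50: cells exposed to compound for 48 hours before the viability read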). To be noted: CellTiter-Glo ATP luminescence.
A short description of assay [3]: viability loss in pontine glioma line – cell-based, SU-DIPG-XXV, MIPE5.0, CellTiter-Glo, qHTS, dose response (AID 1347065).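 Also: cells exposed to compound for 48 hours before ATP readout.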 To be noted: CellTiter-Glo ATP luminescence. In general terms: Cellular ATP, detected with luciferase, serves as a proxy for viable cell number.
Assay [4] in a line: growth inhibition of DIPG cells – cell-based, MIPE5.0 library, qHTS (AID 1347068; cut-off not given, nearly all actives have IC50 up to about 30 µM;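 as to IC50: cells exposed to compound for 48 hours before viability readout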). To be noted: SU-DIPG-XXV viability. For orientation: Quantitative high-throughput screening tests each substance at several concentrations.
Assay [5] in a line: JHH-DIPG-1 glioma cell viability, MIPE5.0 library, CellTiter-Glo luminescence, qHTS (AID 1347067).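 Also: cells exposed to compound for 48 hours before readout.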 To be noted: JHH-DIPG-1 glioma viability, CellTiter-Glo ATP luminescence.
Assay [6] in a line: viability loss with induced miR-34 in A549 – imaging, A549 dox-inducible miR-34, nuclei and caspase counts, primary screen (AID 1347080;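 active = compounds whose cell count with miR-34 switched on is under 0.7 times the count with it off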). To be noted: A549 miR-34 inducible, Hoechst nuclei count, 48 h.
Assay [7] in a line: MELAS cybrid and Rieske KO viability enhancers – cell-based, MELAS cybrids, Rieske KO mouse fibroblasts, CellTiter-Glo, primary screen (AID 1508586;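 active = mean z-score across replicates of 1.96 or higher in either the MELAS or the Rieske mutant cell line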;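 also: z relative to plate mean and SD of compound and empty wells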). To be noted: low glucose.
[8] abbreviates: stronger effect = lower value, cell number ratio, induced over uninduced.
The mark [9] stands for this setting: measured here: relative caspase fold change +Dox/-Dox.
[10] abbreviates: measured here: total cells with miR-34 induction, stronger effect = lower value.
[11] abbreviates: measured here: total cells without miR-34 induction.
Where [12] appears, read: MELAS cybrid survival, CellTiter-Glo 48 h, stronger effect = higher value.
[13] abbreviates: Rieske KO mouse fibroblast survival, CellTiter-Glo 72 h.

Results filed as inconclusive are left out. Activity calls are given as the source filed them. Unless noted, the limit is not given here; nearly all actives have AC50 up to about 26 µM.

As to `Cn1ncc(Cl)c1-c1cc(C(=O)N[C@H](CN)Cc2cccc(F)c2)sc1Cl`, the AC50 in assay [1] is 5.9 µM (active); in assay [2], 2.95 µM (active); in assay [3], 3.72 µM (active). Besides, in assay [4], the call was inactive.
For `O=C(c1ccc(NS(=O)(=O)c2cccc3cccnc23)cc1)N1CCN(CC2CC2)CC1`, the outcome in assay [1], in assay [2], in assay [3] and in assay [4] was inactive.
Take `Cc1ccc(-c2nc(N)nc3c2nnn3Cc2cccc(CO[C@H]3CCOC3)n2)o1`: the compound was classed as inactive in assay [1], in assay [2], in assay [3] and in assay [4].
For the compound `Cc1ccc(Nc2ncc3c(n2)N(C)C(=O)N(c2cc(NC(=O)c4cccc(C(F)(F)F)c4)ccc2C)C3)cn1`, the AC50 in assay [1] was 0.105 µM (active); in assay [2] it was 0.0742 µM (active); in assay [3], 0.0118 µM (active). For the same compound, the IC50 in assay [4] was 0.0742 µM (active).
In the case of `Cc1ccc(S(=O)(=O)Cc2nc(-c3ccc(C(=O)NCc4cccnc4)cc3)oc2C)cc1`, the AC50 is 0.0525 µM (active) in assay [1], 0.0166 µM (active) in assay [2], 0.0148 µM (active) in assay [3] and 0.0209 µM (active) in assay [5]. Moreover, the values for the fold change in assay [6] (setting [8]) and in assay [6] (setting [9]) were 0.957 (inactive) and 0.598, respectively. The results for the cell count in assay [6] (setting [10]) and in assay [6] (setting [11]) were 5090 and 5320, respectively. Further, the values for the z-score in assay [7] (setting [12]) and in assay [7] (setting [13]) were -0.778 (inactive) and -0.8, respectively.
On to `C[C@@H](O)[C@@H]1NC(=O)[C@H](CCCCN)NC(=O)[C@@H](Cc2c[nH]c3ccccc23)NC(=O)[C@H](Cc2ccccc2)NC(=O)[C@@H](NC(=O)[C@H](N)Cc2ccccc2)CSSC[C@@H](C(=O)N[C@H](CO)[C@@H](C)O)NC1=O`, for which the outcome in assay [1], in assay [2], in assay [3] and in assay [5] was inactive. For the same compound, the figures for the fold change in assay [6] (setting [8]) and in assay [6] (setting [9]) were 0.862 (inactive) and 0.995, respectively. The cell count in assay [6] (setting [10]) is 9290; in assay [6] (setting [11]) it was 10800. Besides, the z-score is 0.396 (inactive) in assay [7] (setting [12]) and -0.498 in assay [7] (setting [13]).
Consider `COc1cc2ncnc(Oc3cccc(NC(=O)Nc4cc(C(C)(C)C(F)(F)F)on4)c3)c2cc1OC`, for which the AC50 in assay [1] was 5.9 µM (active); in assay [2] it was 16.6 µM (active); in assay [3], 10.5 µM (active); in assay [5] it was 14.8 µM (active). In addition, the results for the fold change in assay [6] (setting [8]) and in assay [6] (setting [9]) were 0.934 (inactive) and 0.373, respectively. The values for the cell count in assay [6] (setting [10]) and in assay [6] (setting [11]) were 3270 and 3490, respectively. Also, the z-score was -0.488 (inactive) in assay [7] (setting [12]) and 1.15 in assay [7] (setting [13]).
On to `C/C(=N\NC(=O)c1cccc(S(=O)(=O)N2CCOCC2)c1)c1cc(Cl)ccc1O`, for which the values for the AC50 in assay [1], in assay [2] and in assay [3] were 18.6 µM (active), 9.34 µM (active) and 16.6 µM (active), respectively. Further, the compound was classed as inactive in assay [4].
Consider `CN1CCN(c2ccc(-c3cccc(CN4CCOCC4)c3)cc2NC(=O)c2c[nH]c(=O)cc2C(F)(F)F)CC1`, for which the call in assay [1], in assay [2], in assay [3] and in assay [4] was inactive.

One may read the AC50 as the midpoint of the concentration-response curve, whichever way the signal moves. For orientation: IC50 means the point on the concentration scale where inhibition reaches its midpoint.
